TEAD-YAP inh = TEAD-YAP interaction inhibition, primary screen, TEAD-YAP interaction inhibitor project, luminescence, HEK-TIYL cells. inhibition, % at 9.12 µM. TEAD-Gal4/YAP UAS-luciferase luminescence. actives 1.4% (n = 640,000). AID 1259422, 2018; in the data active = inhibition above about 32%;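 note: 0% = median of test compound wells and 100% = reference inhibitor wells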
FBW7 act = FBW7 E3 ligase activators, primary screen, biochemical, AlphaScreen, human. F-box/WD repeat-containing protein 7 (Homo sapiens), Q969H0. actives 0.13% (n = 650,000). normalized activity (activation), % at 26.1 µM. AlphaScreen FBW7–phospho-cyclin E peptide binding, activator screen; in the data active = normalized activity above about 1.9%;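 note: purified mutant Fbw7 with reduced substrate affinity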
GPR151 activ = activators of human GPR151, primary screen, cell-based, PathHunter beta-arrestin, luminescence; G-protein coupled receptor 151 (Homo sapiens), Q8TDV0; PathHunter beta-arrestin GPR151 cells; activation, % at 11.2 µM; actives 1% (n = 650,000); in the data active = activation above about 4.9%;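 note: 0% = median of compound wells and 100% = cells with positive control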
Target sequence (Q8TDV0 whole entry, looked up): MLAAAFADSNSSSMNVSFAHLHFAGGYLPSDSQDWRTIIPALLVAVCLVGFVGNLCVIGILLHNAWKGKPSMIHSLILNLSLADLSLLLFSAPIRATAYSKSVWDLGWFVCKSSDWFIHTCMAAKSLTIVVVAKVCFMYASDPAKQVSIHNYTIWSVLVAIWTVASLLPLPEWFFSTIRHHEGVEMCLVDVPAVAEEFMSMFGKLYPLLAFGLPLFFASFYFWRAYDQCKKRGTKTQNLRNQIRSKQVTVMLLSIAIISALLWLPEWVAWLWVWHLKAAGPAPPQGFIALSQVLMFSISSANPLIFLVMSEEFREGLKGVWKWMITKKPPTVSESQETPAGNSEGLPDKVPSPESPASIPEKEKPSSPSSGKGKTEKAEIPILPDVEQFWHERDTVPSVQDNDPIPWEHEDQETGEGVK
MITF inh = MITF inhibitors, primary screen, biochemical, AlphaScreen, human; Microphthalmia-associated transcription factor (Homo sapiens), O75030; AlphaScreen MITF homodimerization, bead proximity signal; inhibition, % at 2.6 µM; actives 0.91% (n = 650,000); AID 1259374, 2018; in the data active = inhibition above about 50%;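 note: 0% = vehicle wells with protein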
An asterisk follows results filed as active. Compounds with a hit are over-represented: about 3.5% of the library has one in this group of screens.

SMILES	TEAD-YAP inh	FBW7 act	GPR151 activ	MITF inh
CC(=O)N1CCc2cc(Br)cc(S(=O)(=O)Nc3cccc(Cl)c3)c21	4.2	-0.1	-0.6	-10.9
COc1cc(NC(=O)c2ccc(-c3ccc(C(N)=O)cc3)s2)cc(OC)c1OC	10.2	-0.1	-0.4	1.9
Cc1ccc(NC(=O)c2cc(F)ccc2[N+](=O)[O-])cc1	51.8*	-0.1	-0.5	0.2
O=C(Cn1c(=O)c(=O)n(Cc2ccccc2)c2ccc(Cl)cc21)N1CCOCC1	-7.5	0.0	-0.4	4.7
COc1ccc(C(=O)Oc2ccc(C=C3C(=O)NC(=O)NC3=O)cc2OC)cc1	7.7	-1.0	-2.0	9.3
CN1CCN(c2ccnc3c(-c4ccc(O)cc4)cnn23)CC1	43.5*	-0.6	0.2	77.5*
COc1cc(C=O)ccc1OCc1cccc(C(=O)O)c1	71.0*	0.4	4.9	-3.9
N#Cc1c(NC(=O)c2ccc([N+](=O)[O-])cc2[N+](=O)[O-])sc2c1CCCC2	2.4	-0.1	-0.3	-18.5
Cc1cccc2cc3c(N)c(C(=O)NC4CCCC4)sc3nc12	-14.4	0.0	0.8	-3.2
Cc1ccc2nc(/C(C#N)=C/c3ccccc3O)[nH]c2c1	97.1*	0.3	-8.8	6.5
COc1ccc(C2OC(=O)C(O)=C2C(C)=O)cc1OC (centres undefined)	6.4	0.1	-0.9	40.4
N#Cc1c(NC(=O)CCc2ccccc2)sc2c1CCCCCC2	0.3	0.0	0.0	-11.7
CS(=O)(=O)N1CCN(CC(=O)c2cccs2)CC1	3.2	-0.1	0.4	-9.8
c1ccc(-n2cnc3c(NCCN4CCOCC4)nc(-c4ccc(N5CCOCC5)nc4)nc32)cc1	58.8*	-0.1	-0.4	1.6
Clc1cccc(-c2cnc3ccc(NCCc4cccnc4)nn23)c1	93.7*	2.0*	-0.5	-1.3
COCCN(C)c1nc2nonc2nc1NC1CCCC1	-9.5	0.0	-1.6	-7.9
Cn1c(Nc2cc(C(=O)NCc3cccc(C(F)(F)F)c3)ccn2)nc2ccccc21	35.2*	-0.1	0.8	10.4
CC1=C(C(=O)OCc2ccc3c(c2)OCO3)C(c2ccc([N+](=O)[O-])cc2)NC(=O)N1 (centres undefined)	76.1*	0.0	-0.4	3.6
Cc1ccc2nc(C)c(C(=O)NCC(F)(F)F)n2c1	0.4	1.9*	0.1	17.8
Cc1nc(-c2ccccn2)cc(N2CCCCC2)n1	39.6*	-0.6	0.0	-4.8
CC(C)c1noc2ncc(C(=O)c3ccccc3O)cc12	1.9	0.0	-0.1	2.2
Nc1cccc(-c2nc3ccc(C(=O)NCCN4CCOCC4)cc3s2)c1	-9.5	0.0	-0.1	-4.8
NC(=O)c1ccccc1OCCOc1ccccc1F	-34.9	0.0	1.3	-2.3
COc1ccc(C)cc1Nc1c2c(nc3ncnn13)CCC2	38.3*	-0.1	0.3	7.9
CCn1c(=O)c2ccccc2n2c(SCC(=O)NC3CCCCC3)nnc12	-1.5	0.2	-0.4	-5.1
SMILES	TEAD-YAP inh	FBW7 act	GPR151 activ	MITF inh
Cc1ccc2cc3c(nc2c1C)OC(C)C(=O)N(Cc1cccnc1)C3 (centres undefined)	33.7*	0.1	-1.5	10.5
CS(=O)(=O)Nc1cccc(-c2ccnc(Nc3ccccc3)n2)c1	67.8*	0.0	-0.3	9.5
CCOc1ccccc1C1C=C(c2ccc(OC)cc2)Nc2ncnn21 (centres undefined)	55.9*	-0.1	1.0	3.9
CCOC(=O)CNC(=O)Cn1ncc2c(=O)oc3ccccc3c21	3.3	0.1	-0.9	10.7
Cc1ccc(NS(=O)(=O)c2ccc(Cl)c(C(=O)O)c2)cc1C	-11.3	-0.2	0.4	-2.6
NS(=O)(=O)c1ccc(NC(=O)CNS(=O)(=O)c2ccc(F)cc2)cc1	-0.2	0.2	0.4	-2.3
Cn1c(=O)c(C(=O)Nc2cccc(F)c2)cc2cccnc21	-57.9	0.2	0.2	0.5
CCOCCOc1cccc(C(=O)Nc2ccc3ccccc3c2)c1	39.4*	0.8	-2.6	10.1
Cc1ccc(/C=C2\SC(=S)N(CCCC(=O)OCCN(C)C)C2=O)cc1	92.8*	-0.5	3.8	13.6
CC(=O)c1ccc(N2CCN(C(=O)c3ccccc3Br)CC2)c(F)c1	-4.4	0.0	0.2	12.0
COc1ccc(S(=O)(=O)N(CC(=O)NCCc2ccc(OC)c(OC)c2)c2ccc(C)cc2)cc1	35.5*	0.0	-0.9	1.3
Cc1ccc(CN=C(N)Nc2nc(C)cc(C)n2)cc1	54.0*	-0.2	1.6	-0.2
CCOC(=O)NC(c1ccccc1)C(C(=O)OCC)C(=O)OCC (centres undefined)	9.4	2.3*	-0.8	29.6
CC(=O)c1cccc(-c2nc(NCCCN3CCCC3=O)c3ncn(-c4ccccc4)c3n2)c1	57.9*	-0.1	-0.8	-6.8
CCCN(CCO)Cc1ccc(Cl)cc1Cl	6.3	-0.2	0.8	-2.2
O=C(N/N=C/c1cc(Cl)cc(Cl)c1O)c1ccncc1	32.3*	-0.3	-0.6	95.6*
O=c1cc(Nc2ccc3c(c2)OCCO3)[nH]c(=O)n1-c1ccc(Cl)cc1	-4.8	-0.3	-0.3	-2.8
O=C1CCN(Cc2cccnc2)CCN1Cc1ccc(F)cc1Cl	8.0	0.3	0.6	13.0
Cc1cc2nc(-c3cccc(NC(=S)NC(=O)c4ccco4)c3)oc2cc1C	47.5*	0.9	-1.4	9.6
COc1ccc(C(=O)c2ccc(Br)c([N+](=O)[O-])c2)cc1C	64.7*	-0.1	2.8	0.7
CN(C)CCCNC(=S)Nc1cccc(C(F)(F)F)c1	12.8	0.1	0.6	-11.9
C=CCc1c(C)c(C#N)c2nc3ccccc3n2c1NCCCN1CCOCC1	7.5	0.3	-0.6	8.5
Cc1cc(C)n(Cc2cccc(F)c2)c(=O)c1C#N	3.1	0.1	0.3	0.2
O=[N+]([O-])c1ccccc1NC(=S)N/N=C/c1ccc(O)c(O)c1O	48.7*	-1.1	1.3	57.2*
COc1cc(/C=C2/C(=O)ON=C2c2ccccc2)ccc1O	-2.9	0.0	0.6	69.4*
COC(=O)c1ccc(N=Nc2c(O)[nH]c(=O)[nH]c2=O)cc1	-4.4	0.0	-0.9	-7.8
CC1=NN(c2cccc(C(=O)O)c2)C(=O)/C1=C\c1ccccc1O	-24.8	-1.1	0.5	56.7*
COc1cccc2c(C)cc(N3CCN(C)CC3)nc12	-5.9	1.9*	-0.2	15.9
c1ccc(COc2ccccc2OCCCCNCCN2CCOCC2)cc1	-9.9	-0.1	0.0	-9.7

Screens deposited in PubChem by The Scripps Research Institute Molecular Screening Center.
